# In paper PMC11062922 (Nature Chemical Biology, 2023):
# Where two headings read alike, the source gives them in different places.
# Experiments:
# PIK3C2A = test system: PIK3C2A; design: species or system human, MV4-11 + K-562 + COLO205 + SK-N-BE2 + OVCAR-8; conditions: read-out: apparent Kd; compound concentrations: 100 nM and 1000 nM (sheet 'Samples'), CATDS: 5.6745724082573501E-2; n = 1
# PIK3C2B = test system: PIK3C2B; design: species or system human, MV4-11 + K-562 + COLO205 + SK-N-BE2 + OVCAR-8; conditions: read-out: apparent Kd; compound concentrations: 100 nM and 1000 nM (sheet 'Samples'), CATDS: 8.3411679268076702E-2; n = 1
# PRKD1 = test system: PRKD1; design: species or system human, MV4-11 + K-562 + COLO205 + SK-N-BE2 + OVCAR-8; conditions: read-out: apparent Kd; compound concentrations:100 nM and 1000 nM (sheet 'Samples'); n = 1
# PKM = test system: PKM; design: species or system human, MV4-11 + K-562 + COLO205 + SK-N-BE2 + OVCAR-8; conditions: read-out: apparent Kd; compound concentrations: 100 nM and 1000 nM (sheet 'Samples'), CATDS: 1; n = 1
# TGFBR2 = test system: TGFBR2; design: species or system human, MV4-11 + K-562 + COLO205 + SK-N-BE2 + OVCAR-8; conditions: read-out: apparent Kd, n = 1
# PIM3 = test system: PIM3; design: species or system human, MV4-11 + K-562 + COLO205 + SK-N-BE2 + OVCAR-8; conditions: read-out: apparent Kd, compound concentrations: 100 nM and 1000 nM (sheet 'Samples'), n = 1
# Q6ZSR9 = Q6ZSR9 (human, UniProt Q6ZSR9); design: species or system MV4-11 + K-562 + COLO205 + SK-N-BE2 + OVCAR-8; conditions: read-out: apparent Kd, n = 1
# Q6ZSR9, sequence (Q6ZSR9 whole entry, looked up): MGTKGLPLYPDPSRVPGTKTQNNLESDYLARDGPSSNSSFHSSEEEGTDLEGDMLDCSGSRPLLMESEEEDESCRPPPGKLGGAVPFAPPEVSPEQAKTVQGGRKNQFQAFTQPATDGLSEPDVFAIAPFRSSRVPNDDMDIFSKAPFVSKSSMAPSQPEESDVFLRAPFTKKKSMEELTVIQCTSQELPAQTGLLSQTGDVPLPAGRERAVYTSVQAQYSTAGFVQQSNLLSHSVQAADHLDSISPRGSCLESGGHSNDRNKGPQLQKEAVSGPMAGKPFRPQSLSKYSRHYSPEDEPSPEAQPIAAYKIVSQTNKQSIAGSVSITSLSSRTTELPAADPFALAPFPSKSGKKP
# RPS6KB1 = test system: RPS6KB1; design: species or system human, MV4-11 + K-562 + COLO205 + SK-N-BE2 + OVCAR-8; conditions: read-out: apparent Kd, n = 1
# TAOK1 = test system: TAOK1; design: species or system human, MV4-11 + K-562 + COLO205 + SK-N-BE2 + OVCAR-8; conditions: read-out: apparent Kd; compound concentrations: 100 nM and 1000 nM (sheet 'Samples'), CATDS: 1; n = 1
# RIOK2 = test system: RIOK2; design: species or system human, MV4-11 + K-562 + COLO205 + SK-N-BE2 + OVCAR-8; conditions: read-out: apparent Kd, compound concentrations: 100 nM and 1000 nM (sheet 'Samples'), n = 1
# ACOX1 = conditions: read-out: apparent Kd, n = 1
# AKT3 = conditions: read-out: apparent Kd, n = 1
# BTK = conditions: read-out: apparent Kd, n = 1
# CDC42 = conditions: read-out: apparent Kd, n = 1
# CDK7 = conditions: read-out: apparent Kd, n = 1
# MAP3K2 = conditions: read-out: apparent Kd, n = 1
# PIK3CD = conditions: read-out: apparent Kd, n = 1
# PRKX;PRKY = conditions: read-out: apparent Kd, n = 1
# STK16 = conditions: read-out: apparent Kd, n = 1
# TTN = conditions: read-out: apparent Kd, n = 1
# [1] = compound concentrations:100 nM and 1000 nM (sheet 'Samples')
# [2] = compound concentrations:100 nM and 1000 nM (sheet 'Lestaurtinib' of Supplementary Table 1),run:Lestaurtinib_02339_R2,Plate:MR001
# [3] = compound concentrations:100 nM and 1000 nM (sheet 'Lestaurtinib' of Supplementary Table 1),run:Lestaurtinib_02422_R1,Plate:MR006
# [4] = compound concentrations:100 nM and 1000 nM (sheet 'Lestaurtinib' of Supplementary Table 1),run:Lestaurtinib_02487_R1,Plate:MR012
# [5] = compound concentrations:100 nM and 1000 nM (sheet 'Lestaurtinib' of Supplementary Table 1),run:Lestaurtinib_02443_R3,Plate:MR009
compound,measurement,setting,value
Nc1ncc(-c2ccc3nccc(-c4ccncc4)c3c2)cc1S(=O)(=O)N1CCCCC1 [GSK1693850A],potency estimated from few doses,PIK3C2A,2320 nM
same,potency estimated from few doses,PIK3C2B,483 nM
Cc1cccc(-c2nc(Nc3ccc4c(cnn4C)c3)c3ccccc3n2)n1 [GW876731X],potency estimated from few doses,PRKD1,92.8 nM
Cn1cc(C2=C(c3cn(C)c4ccc(OCc5ccccc5)cc34)C(=O)NC2=O)c2ccccc21 [RO0317432-000],potency estimated from few doses,PKM,1860 nM
COC(=O)C(NC(=O)NC1CCN(c2ccnc(Nc3ccc(F)cc3)n2)C1)c1ccccc1 (stereo not drawn) [GSK1379712_KCGS],potency estimated from few doses,"TGFBR2; compound concentrations: 100 nM and 1000 nM (sheet 'Samples'), CATDS: 0.45581202141121302",1400 nM
Cc1cc(-c2ccc3c(c2)CC[C@@H](N[C@@H](C)c2ccccc2)C3)cnc1N.Cc1cc(-c2ccc3c(c2)CC[C@@H](N[C@@H](C)c2ccccc2)C3)cnc1N.Cl.Cl [GW412617A],potency estimated from few doses,PIM3; CATDS: 0.55054057410094004,1020 nM
CCSc1ccc(-c2nc3n(c2-c2ccncc2)CCC3)cc1.CCSc1ccc(-c2nc3n(c2-c2ccncc2)CCC3)cc1.Cl.Cl [SKF-106164-A2],potency estimated from few doses,PIM3; CATDS: 1,1300 nM
Cc1cccc(-c2n[nH]cc2-c2ccc3ncccc3n2)n1 [GW786460X],potency estimated from few doses,TGFBR2; [1],112 nM
CCn1c(-c2nonc2N)nc2cnc(Oc3cccc(NC(=O)c4ccc(N(C)C)cc4)c3)cc21 [GSK248233A],potency estimated from few doses,Q6ZSR9; [1],2120 nM
same,potency estimated from few doses,RPS6KB1; [1],978 nM
O=C(NCCNc1ccnc(Nc2ccc(F)cc2)n1)Nc1ccc2c(c1)OCO2 [GSK1379882A],potency estimated from few doses,TAOK1,1250 nM
COc1ccc2ncn(-c3cc(O[C@H](C)c4ccccc4C(F)(F)F)c(C(N)=O)s3)c2c1 [GSK317315A],potency estimated from few doses,RIOK2; CATDS: 0.34769297632871299,1940 nM
Cl.c1ccc(Oc2ccc(Nc3ncc(-c4ccccc4)o3)cc2)cc1 [GW641155A],potency estimated from few doses,RIOK2; CATDS: 1,2140 nM
Nc1nonc1-c1nc2cnccc2n1C1CC1 [SB-736302],potency estimated from few doses,"RPS6KB1; compound concentrations: 100 nM and 1000 nM (sheet 'Samples'), CATDS: 0.26812352090996999",794 nM
COC[C@H](NC1=NC(=O)/C(=C/c2ccc3ncccc3c2)S1)c1ccccc1 [RO4595946-000],potency estimated from few doses,"Q6ZSR9; compound concentrations: 100 nM and 1000 nM (sheet 'Samples'), CATDS: 1",1580 nM
Lestaurtinib,potency estimated from few doses,"ACOX1; compound concentrations:100 nM and 1000 nM (sheet 'Lestaurtinib' of Supplementary Table 1),run:Lestaurtinib_02364_R2,Plate:MR002",1360 nM
same,potency estimated from few doses,"ACOX1; compound concentrations:100 nM and 1000 nM (sheet 'Lestaurtinib' of Supplementary Table 1),run:Lestaurtinib_02624_R1,Plate:MR020",1670 nM
same,potency estimated from few doses,AKT3; [2],1910 nM
same,potency estimated from few doses,"AKT3; compound concentrations:100 nM and 1000 nM (sheet 'Lestaurtinib' of Supplementary Table 1),run:Lestaurtinib_03172_R3,Plate:MR031",1540 nM
same,potency estimated from few doses,BTK; [3],760 nM
same,potency estimated from few doses,BTK; [4],385 nM
same,potency estimated from few doses,"CDC42; compound concentrations:100 nM and 1000 nM (sheet 'Lestaurtinib' of Supplementary Table 1),run:Lestaurtinib_02437_R1,Plate:MR007",1440 nM
same,potency estimated from few doses,"CDC42; compound concentrations:100 nM and 1000 nM (sheet 'Lestaurtinib' of Supplementary Table 1),run:Lestaurtinib_02765_R3,Plate:MR026",1440 nM
same,potency estimated from few doses,CDK7; [4],132 nM
same,potency estimated from few doses,"CDK7; compound concentrations:100 nM and 1000 nM (sheet 'Lestaurtinib' of Supplementary Table 1),run:Lestaurtinib_02496_R2,Plate:MR013",1590 nM
same,potency estimated from few doses,MAP3K2; [2],2130 nM
same,potency estimated from few doses,MAP3K2; [5],2170 nM
same,potency estimated from few doses,PIK3CD; [2],190 nM
same,potency estimated from few doses,"PIK3CD; compound concentrations:100 nM and 1000 nM (sheet 'Lestaurtinib' of Supplementary Table 1),run:Lestaurtinib_02577_R3,Plate:MR016",12.4 nM
same,potency estimated from few doses,PRKX;PRKY; [5],1430 nM
same,potency estimated from few doses,"PRKX;PRKY; compound concentrations:100 nM and 1000 nM (sheet 'Lestaurtinib' of Supplementary Table 1),run:Lestaurtinib_02896_R3,Plate:MR030",2210 nM
same,potency estimated from few doses,STK16; [3],1430 nM
same,potency estimated from few doses,"STK16; compound concentrations:100 nM and 1000 nM (sheet 'Lestaurtinib' of Supplementary Table 1),run:Lestaurtinib_03260_R1,Plate:MR033",1340 nM
same,potency estimated from few doses,"TTN; compound concentrations:100 nM and 1000 nM (sheet 'Lestaurtinib' of Supplementary Table 1),run:Lestaurtinib_02364_R1,Plate:MR002",1910 nM
same,potency estimated from few doses,"TTN; compound concentrations:100 nM and 1000 nM (sheet 'Lestaurtinib' of Supplementary Table 1),run:Lestaurtinib_02606_R2,Plate:MR019",737 nM
Cc1nnc(-c2ccc(C)c(-c3ccc(C(=O)Nc4ccc(NS(C)(=O)=O)cc4)cc3)c2)o1 [GW702865X],potency estimated from few doses,TAOK1,1620 nM
